This passage reports composite z-score, composite Z-score and z-score results from PubChem BioAssay.

For test [1], the target named is Albumin (Bos taurus) (UniProt P02769). Briefly: compounds binding labelled BSA control protein – biochemical, small-molecule microarray, Alexa647 label, 635/667 nm fluorescence, artefact control for SMM control protein annotation, profiling panel (AID 1118).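 Further: score merges 667 nm emission intensity and signal-to-noise per printed compound spot.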 To be noted: BSA-A647 binding, fluorescence 635 nm, higher = more signal.
Test [2] is described as follows: probe aXIP binding to arrayed compounds – biochemical, NeuroSMM set, 635/667 nm fluorescence, primary screen (AID 1119).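 Further: probe is the protein aXip251-270 applied at 1 µg/mL to compound-printed slides; binding of probe to printed compounds measured as 667 nm fluorescence plus signal to noise.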 The following applies: small-molecule microarray, higher = more signal, called active from +8 up or from −8 down.
Test [3] can be described thus: probe aNOTCH3 binding on compound microarray – biochemical, small-molecule microarray, 635/667 nm fluorescence, primary screen (AID 1120).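 Further: probe is a biotin-tagged antibody raised against NOTCH3 rather than NOTCH3 protein; score merges spot fluorescence near 667 nm with spot signal to noise.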 To be noted: higher = more signal.
Test [4] in a line: probe aNOTCH2 binding on compound microarray – biochemical, small-molecule microarray, 635/667 nm fluorescence, primary screen (AID 1121).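 Further: score merges feature fluorescence read at 667 nm with its signal to noise.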 The following applies: higher = more signal.
The target of test [5] is Carbonic anhydrase 2 (Homo sapiens) (UniProt P00918). Put plainly: compounds binding carbonic anhydrase 2 – biochemical, small-molecule microarray, Alexa647-labelled CAII, profiling panel (AID 1122). To be noted: CAII-A647 binding fluorescence, higher = more signal.
Test [6] can be described thus: COS7 lysate on small-molecule microarray, probe aHis, 635 nm (AID 1123).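 Further: z-score combines 667nm fluorescence intensity with signal-to-noise per printed compound spot.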 To be noted: COS7 cell lysate, fluorescence, higher = more signal.
The nature of test [7]: probe aLAP1 signal on lysate-treated microarray – cell lysate, small-molecule microarray, COS7 lysate, primary screen (AID 1124).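 Further: lysate comes from COS7 cells expressing LAP1 and is applied at 0.3 µg/mL; score merges spot fluorescence near 667 nm with signal-to-noise over triplicate slides.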 To be noted: probe aLAP1, fluorescence, higher = more signal.
Test [8] concerns Sam68 (KHDRBS1). Briefly: compounds binding KHDRBS1 protein – biochemical, small-molecule microarray, 635 nm fluorescence, primary screen (AID 1125).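 Further: score merges 667 nm channel intensity with signal to noise over triplicate slides.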 The following applies: higher = more signal.
Test [9] relates to Chordin-like protein 2 (CHRDL2). Briefly: compounds binding chordin-like 2 – biochemical, small-molecule microarray, 635 nm fluorescence, primary screen (AID 1126).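 Further: printed compound slides probed with Chrdl2 protein at 4 µg/mL for 1 h at 4 C; score merges 667 nm emission intensity with signal to noise over three replicate slides.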 To be noted: fluorescence 635 nm, higher = more signal.
Test [10] has as its target Concanavalin-A (Canavalia ensiformis) (UniProt P02866). Briefly: compounds binding concanavalin A lectin – biochemical, small-molecule microarray, Alexa647 label, 635 nm, artefact control for SMM control protein annotation, primary screen (AID 1127).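 Further: z combines 667 nm emission intensity with signal-to-noise across three replicate slides.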 The following applies: ConA-A647 binding fluorescence, higher = more signal.
Test [11] can be described thus: compounds binding Alexa647 anti-His antibody – biochemical, small-molecule microarray, 635 nm fluorescence, artefact control for SMM control protein annotation, primary screen (AID 1128).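 Further: score merges feature fluorescence with signal-to-noise for each printed compound spot.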 The following applies: higher = more signal.
Test [12] deals with Human papillomavirus type 1a E7 protein (residues 1-88). Briefly: HPV1a E7 small-molecule binders, primary screen, biochemical, small-molecule microarray, residues 1-88, 635 nm (AID 1129). The following applies: small-molecule microarray binding, fluorescence 635 nm; higher = more signal.
The target of test [13] is Focal adhesion kinase 1 (Homo sapiens) (UniProt Q05397). Put plainly: PTK2 protein binding on printed compound slides – biochemical, small-molecule microarray, 635/667 nm fluorescence, BSA, DTT, primary screen (AID 1130).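 Further: composite of spot emission at 667 nm and signal to noise over triplicate slides.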 The following applies: 635 nm fluorescence, higher = more signal.
Test [14] has as its system Fibrinogen (Alexa647-labelled). Put plainly: Alexa647-fibrinogen binding to printed small molecules – biochemical, small-molecule microarray, 635/667 nm fluorescence, artefact control for SMM control-protein annotation, profiling panel (AID 1131).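 Further: z-score merges 667 nm fluorescence with per-spot signal-to-noise over triplicate slides.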 The following applies: fibrinogen-A647 binding fluorescence, higher = more signal.
Test [15] has as its target Follistatin (Homo sapiens) (UniProt P19883). Put plainly: FST protein binding to printed compounds – biochemical, small-molecule microarray, 635/667 nm fluorescence, primary screen (AID 1132). The following applies: 635 nm fluorescence, higher = more signal.
In test [16] the target is Fibroblast growth factor 2 (Homo sapiens) (UniProt P09038). Put plainly: basic fibroblast growth factor binding to printed compounds – biochemical, small-molecule microarray, 635/667 nm fluorescence, primary screen (AID 1133). To be noted: FGF2, fluorescence 635/667, higher = more signal.
Test [17] in a line: JC-1 mitochondrial potential readout, lung cancer cells – cell-based, A549, JC-1 fluorescence, basal, 24 h, 100 nL, profiling panel (AID 1138).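 Further: A549 lung adenocarcinoma cells under basal conditions with no added stimulus; test concentration not given here.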 To be noted: higher = more signal.
Test [18] relates to Lefty1. Put plainly: Lefty1 protein binding to printed compounds – biochemical, small-molecule microarray, 635/667 nm fluorescence, primary screen (AID 1139). To be noted: fluorescence 635/667, higher = more signal.
Test [19] relates to wheat germ agglutinin (Triticum aestivum), Alexa647-labelled. Briefly: Alexa647-WGA lectin binding to printed small molecules – biochemical, small-molecule microarray, 635/667 nm fluorescence, artefact control for SMM control-protein annotation, profiling panel (AID 1140).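 Further: score merges 667 nm feature emission with signal to noise over triplicate slides.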 To be noted: WGA-A647 binding, 635 nm fluorescence, higher = more signal.
The target of test [20] is Luciferin 4-monooxygenase (Photinus pyralis) (UniProt P08659). Briefly: inhibition of purified Photinus pyralis luciferase – biochemical, luminescence, purified enzyme, 2006 set, primary screen (AID 1141).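 Further: cell-free assay with purified firefly luciferase at 100 ng per well in PBS; test concentration not given here.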 To be noted: purified firefly luciferase, SteadyGlo luminescence, 30 min; higher = more signal, called active from +8 up or from −8 down.

Molecules are shown by their SMILES. The source made the active and inactive calls.

Sequence of Focal adhesion kinase 1 (Homo sapiens) (Q05397 whole entry, looked up): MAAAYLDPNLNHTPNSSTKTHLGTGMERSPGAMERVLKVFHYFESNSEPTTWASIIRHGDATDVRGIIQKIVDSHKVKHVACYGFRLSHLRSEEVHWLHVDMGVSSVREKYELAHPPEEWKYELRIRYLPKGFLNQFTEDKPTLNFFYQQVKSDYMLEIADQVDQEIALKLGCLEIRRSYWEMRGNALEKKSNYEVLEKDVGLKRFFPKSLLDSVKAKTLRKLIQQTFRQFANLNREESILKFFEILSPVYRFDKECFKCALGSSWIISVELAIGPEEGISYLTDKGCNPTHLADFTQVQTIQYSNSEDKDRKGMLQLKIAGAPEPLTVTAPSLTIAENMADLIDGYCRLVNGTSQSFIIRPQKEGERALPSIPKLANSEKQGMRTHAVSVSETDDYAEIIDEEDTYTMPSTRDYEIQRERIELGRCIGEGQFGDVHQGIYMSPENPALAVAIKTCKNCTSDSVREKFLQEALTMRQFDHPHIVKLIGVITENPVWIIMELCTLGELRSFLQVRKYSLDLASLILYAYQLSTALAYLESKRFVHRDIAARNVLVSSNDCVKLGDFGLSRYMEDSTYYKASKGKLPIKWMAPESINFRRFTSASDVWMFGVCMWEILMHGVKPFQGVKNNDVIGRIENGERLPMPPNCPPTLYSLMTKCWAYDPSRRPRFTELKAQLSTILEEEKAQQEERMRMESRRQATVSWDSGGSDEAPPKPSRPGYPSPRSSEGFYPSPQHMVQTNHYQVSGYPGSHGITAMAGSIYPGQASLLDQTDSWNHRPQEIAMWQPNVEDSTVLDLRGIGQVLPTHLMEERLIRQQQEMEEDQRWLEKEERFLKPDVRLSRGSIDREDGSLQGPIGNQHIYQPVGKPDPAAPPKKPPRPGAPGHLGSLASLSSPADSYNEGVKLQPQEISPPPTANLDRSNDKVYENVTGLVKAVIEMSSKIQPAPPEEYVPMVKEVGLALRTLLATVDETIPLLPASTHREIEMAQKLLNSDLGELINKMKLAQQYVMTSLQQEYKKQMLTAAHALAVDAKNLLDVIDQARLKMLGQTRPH
Sequence of Follistatin (Homo sapiens) (P19883 whole entry, looked up): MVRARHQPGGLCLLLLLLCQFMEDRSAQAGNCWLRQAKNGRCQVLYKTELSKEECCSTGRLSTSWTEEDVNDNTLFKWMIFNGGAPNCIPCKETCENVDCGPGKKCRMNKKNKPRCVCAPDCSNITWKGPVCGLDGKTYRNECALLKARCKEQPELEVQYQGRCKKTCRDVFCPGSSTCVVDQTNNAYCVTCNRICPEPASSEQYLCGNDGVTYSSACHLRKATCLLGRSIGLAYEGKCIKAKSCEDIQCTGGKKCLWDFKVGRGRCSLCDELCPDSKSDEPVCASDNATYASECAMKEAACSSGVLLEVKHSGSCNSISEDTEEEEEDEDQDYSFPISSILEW
Sequence of Albumin (Bos taurus) (P02769 whole entry, looked up): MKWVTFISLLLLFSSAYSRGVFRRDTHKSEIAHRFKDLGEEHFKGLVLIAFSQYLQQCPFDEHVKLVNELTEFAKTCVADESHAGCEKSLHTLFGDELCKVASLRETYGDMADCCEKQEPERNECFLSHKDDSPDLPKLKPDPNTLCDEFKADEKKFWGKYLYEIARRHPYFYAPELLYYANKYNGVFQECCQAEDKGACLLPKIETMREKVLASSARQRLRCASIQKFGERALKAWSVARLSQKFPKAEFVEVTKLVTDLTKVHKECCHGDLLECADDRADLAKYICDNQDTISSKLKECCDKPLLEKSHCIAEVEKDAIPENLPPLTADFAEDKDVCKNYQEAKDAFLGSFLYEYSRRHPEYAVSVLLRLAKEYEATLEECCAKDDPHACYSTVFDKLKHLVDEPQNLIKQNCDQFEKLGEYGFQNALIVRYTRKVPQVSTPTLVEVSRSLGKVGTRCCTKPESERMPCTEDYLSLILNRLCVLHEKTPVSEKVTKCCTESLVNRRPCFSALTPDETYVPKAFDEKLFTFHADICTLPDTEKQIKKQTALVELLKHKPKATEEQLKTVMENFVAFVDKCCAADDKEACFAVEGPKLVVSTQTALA
Sequence of Luciferin 4-monooxygenase (Photinus pyralis) (P08659 whole entry, looked up): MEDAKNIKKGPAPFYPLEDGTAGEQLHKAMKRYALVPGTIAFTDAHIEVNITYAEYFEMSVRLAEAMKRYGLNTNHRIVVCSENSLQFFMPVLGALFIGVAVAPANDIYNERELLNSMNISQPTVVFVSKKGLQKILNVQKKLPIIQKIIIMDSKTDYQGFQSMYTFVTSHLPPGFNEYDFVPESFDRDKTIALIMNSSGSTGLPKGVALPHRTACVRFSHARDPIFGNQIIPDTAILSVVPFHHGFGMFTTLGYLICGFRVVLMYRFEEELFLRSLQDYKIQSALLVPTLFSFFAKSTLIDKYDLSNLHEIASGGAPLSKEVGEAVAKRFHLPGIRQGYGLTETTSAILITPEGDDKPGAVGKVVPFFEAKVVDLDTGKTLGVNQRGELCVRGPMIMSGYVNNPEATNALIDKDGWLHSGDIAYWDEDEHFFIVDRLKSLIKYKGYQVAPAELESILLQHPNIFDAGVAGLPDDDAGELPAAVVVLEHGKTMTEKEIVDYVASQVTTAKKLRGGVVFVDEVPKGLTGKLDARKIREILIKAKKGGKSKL
Sequence of Concanavalin-A (Canavalia ensiformis) (P02866 whole entry, looked up): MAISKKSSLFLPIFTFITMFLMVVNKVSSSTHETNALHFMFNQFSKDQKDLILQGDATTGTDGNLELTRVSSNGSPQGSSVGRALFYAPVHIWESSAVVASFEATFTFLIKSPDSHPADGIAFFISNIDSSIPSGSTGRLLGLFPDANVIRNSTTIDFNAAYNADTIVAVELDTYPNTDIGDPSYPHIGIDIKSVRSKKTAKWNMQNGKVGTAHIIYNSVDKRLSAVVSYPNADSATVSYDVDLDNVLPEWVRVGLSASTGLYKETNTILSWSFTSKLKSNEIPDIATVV
Sequence of Fibroblast growth factor 2 (Homo sapiens) (P09038 whole entry, looked up): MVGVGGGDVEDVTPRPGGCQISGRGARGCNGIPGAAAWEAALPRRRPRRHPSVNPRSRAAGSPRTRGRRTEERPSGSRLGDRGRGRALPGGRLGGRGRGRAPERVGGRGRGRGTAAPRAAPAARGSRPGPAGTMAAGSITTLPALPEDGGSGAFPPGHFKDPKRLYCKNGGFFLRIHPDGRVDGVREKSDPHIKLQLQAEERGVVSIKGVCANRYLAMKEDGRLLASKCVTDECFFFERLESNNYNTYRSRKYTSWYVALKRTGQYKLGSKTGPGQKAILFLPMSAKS

For the compound `O=C1C2=CC[C@H]3C(=O)N(Cc4ccc5c(c4)OCO5)C(=O)[C@H]3[C@H]2[C@H](O)[C@@H]2O[C@H]12`, the composite z-score in test [1] is -0.176; in test [3] it was -0.0229; in [4] it was -0.14; in test [5], -0.0365; in [6] it was -0.142; in test [7], 0.397. Also, the composite z-score came out at 0.21 in [8]; 0.529 in test [9]; 0.534 in [10]; 1.06 in test [11]; 0.383 in [12]; 0.009 in test [13]. In addition, the composite z-score was 0.459 in test [14]; 0.281 in test [15]; 0.597 in [16]; 0.408 in [18]; -0.0306 in test [19]. For the same compound, in test [2], the composite Z-score was 0.0248 (inactive). The results for the z-score in test [17] and in test [20] were 0.738 and -0.272 (inactive), respectively.

With `COC(=O)[C@H](C)NC(=O)CCC1CC(OC(=O)NCc2cccc3ccccc23)CC2(CCCC(COC(=O)NCC3CCCCC3)O2)O1` (stereo not given in full), the composite z-score was -0.409 in test [1]; 0.175 in test [3]; -0.0984 in test [4]; 0.612 in [5]; 1.61 in test [6]; 0.486 in test [7]. Further, the composite z-score is 1.29 in [8]; 0.62 in test [9]; 1.12 in test [10]; 0.876 in test [11]; 1.22 in test [12]; 0.234 in [13]. Also, the composite z-score was determined as 0.986 in [14]; 0.591 in test [15]; 1.4 in test [16]; 1.09 in [18]; 0.487 in [19]. Also, in test [2], the composite Z-score is -0.551 (inactive). In addition, the z-score in test [17] was -0.25; in test [20] it was 0.925 (inactive).

`O=C(CS)NCCCCCNC(=O)[C@H]1C[C@H]2C(=O)N3CCC[C@H]3C(=O)N2[C@H]1c1cccc(OCCO)c1`: the composite z-score in test [1] is -1.4; in test [3], 0.121; in test [4], -0.101; in test [5] it was 0.46; in test [6] it was 2.45; in test [7], 0.729. Moreover, the composite z-score in test [8] is 1.34; in test [9], 1.4; in test [10], 1.2; in [11] it was 3.13; in [12], 1.11; in [13] it was 2.11. Further, the composite z-score in test [14] turned out to be 0.65; in test [15] it was 1.45; in test [16], 1.92; in test [18], 1.65; in test [19], 0.777. Also, the composite Z-score in test [2] was 0.62 (inactive). Also, the figures for the z-score in test [17] and in test [20] were 0.509 and -1.22 (inactive), respectively.

Turning to `Cc1ccc(C2CC=C(C(=O)O)CN2S(=O)(=O)c2ccc(C)cc2)cc1` (stereo not given), the composite z-score in test [1] is 0.921; in [3], 0.0203; in [4], -0.0567; in test [5] it was 0.78; in test [6], 0.93; in [7], 0.953. Also, the composite z-score in test [8] worked out at 1.32; in test [9] it was 0.193; in test [10], 1.12; in test [11] it was 1.26; in [12] it was 1.17; in test [13], 0.286. Further, the composite z-score in [14] is 0.566; in test [15] it was 0.158; in test [16] it was 0.0208; in test [18], 0.0504; in test [19] it was 0.718. Also, the composite Z-score in [2] was -0.326 (inactive). The z-score in test [17] was -1.23; in [20] it was 1.64 (inactive).

Consider `C[C@H]1CC[C@@H](C(=O)O)N[C@@H]1c1ccc(C#CCN(C)C)cc1`, for which the composite z-score in [1] is -0.0169; in [3], 0.0556; in [4], -0.149; in test [5], 0.37; in [6], -0.144; in [7] it was -0.0228. For the same compound, the composite z-score in test [8] was -0.331; in [9], 0.591; in test [10], 0.574; in [11], 0.601; in [12] it was 0.34; in test [13], 0.0583. Also, the composite z-score in test [14] amounted to 0.54; in test [15], 0.682; in test [16] it was 0.453; in test [18] it was 0.343; in test [19], 0.117. For the same compound, in [2], the composite Z-score was 0.26 (inactive). Also, the results for the z-score in test [17] and in test [20] were 1.04 and -0.931 (inactive), respectively.
